Potency data for 34 molecules are collected here from PubChem BioAssay (NCATS).

Inconclusive results are not listed. Where a call stands in place of a potency, no number is given. Activity calls are given as the source filed them. Calls follow the shape of the dose curve; as a rule, active = well fitted cell-killing curve with a large enough effect; inconclusive = small, poorly fitted or top-dose-only effect; inactive = no such curve, though single readings can be large or run the other way.
Potency is read from the fitted curve at half-maximal effect.

This assay in a line: qHTS of pediatric cancer cell lines to identify multiple opportunities for drug repurposing: Primary screen for MG 63 (6-TG R) cells (AID 1347105). Also: nearly all actives have a fitted effect of over 50% in size. The settings on record: MG 63 (6-TG R) viability, CellTiter-Glo, 48 h; series mostly up to 46 µM. In outline: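 Plated cells (500-1,000 per well, growth media) were allowed to settle for 5 hours, treated with compound dilutions for 48 hours, then lysed with CellTiter-Glo for 15 min at room temperature before luminescence reading.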
`Clc1ccc2ncc(-c3cccc(NC4CNC4)n3)n2c1`: the Potency result was “inactive”.
Consider `COc1ccc2c(OCc3nnc4ccc(-c5ccccc5)nn34)ccnc2c1`, for which the Potency result is “inactive”.
In the case of `O=C(c1cncc(Br)c1)N1CCC(N2CCCC2)CC1`, the Potency entry is “inactive”.
Regarding `COc1cc2ncn(-c3cc(OCc4ccccc4C(F)(F)F)c(C(N)=O)s3)c2cc1OC`, the Potency was 7.43 µM (active).
`CN1CCC(CNc2ccc3ncc(-c4cccc(OC(F)(F)F)c4)n3n2)CC1`: the Potency was 23.5 µM (active).
With `COc1cc(C(=O)NS(=O)(=O)c2ccccc2C)ccc1Cc1cn(C)c2ccc(NC(=O)OC3CCCC3)cc12`, the Potency is 29.6 µM (active).
For `COc1cc(C(C)C)c2c(c1)S(=O)(=O)N(COc1cc(=O)n3cccc(OCCN4CCCCC4)c3n1)C2=O` the value was “inactive”.
As to `O=C(NCCS(=O)(=O)c1ccc(C(F)(F)F)cn1)c1ccc(Cl)cc1`, the Potency entry was “inactive”.
Consider `COc1cc2ncnc(Nc3ccc(F)c(Cl)c3)c2cc1NC(=O)C=CCN1CCCCC1`, for which the Potency result was “inactive”.
For the molecule `CCCCCCCCCC(=O)N[C@@H](Cc1c[nH]c2ccccc12)C(=O)N[C@H](CC(N)=O)C(=O)N[C@@H](CC(=O)O)C(=O)N[C@@H]1C(=O)NCC(=O)N[C@@H](CCCN)C(=O)N[C@@H](CC(=O)O)C(=O)N[C@H](C)C(=O)N[C@@H](CC(=O)O)C(=O)NCC(=O)N[C@H](CO)C(=O)N[C@@H]([C@@H](C)CC(=O)O)C(=O)N[C@@H](CC(=O)c2ccccc2N)C(=O)O[C@@H]1C`, the Potency entry is “inactive”.
Regarding `Cc1cccc(C=NNc2cc(N3CCOCC3)nc(OCCc3ccccn3)n2)c1`, the Potency result is “inactive”.
For `CN1CCN(c2ccc3nc(-c4c(N)c5c(F)cccc5[nH]c4=O)[nH]c3c2)CC1`, the Potency result was “inactive”.
For `CC(O)C1C(=O)N2C(C(=O)O)=C(SC3CNC(C(=O)N(C)C)C3)C(C)C12` (centres undefined), the Potency entry was “inactive”.
As to `COC(=O)C[C@](O)(CCCC(C)(C)O)C(=O)O[C@@H]1C(OC)=C[C@]23CCCN2CCc2cc4c(cc2[C@H]13)OCO4`, the Potency result was “inactive”.
Regarding `Cn1cc(-c2ccncc2)c(-c2ccc(OCc3ccc4ccccc4n3)cc2)n1`, the Potency entry was “inactive”.
For `CC(C)(O)CCc1ccc(OCc2cc(-c3cccc(OC(F)F)c3)c3ncccc3c2)cc1` the value was “inactive”.
Take `N#Cc1c(O)c2c(-c3ccc(-c4ccccc4O)cc3)csc2[nH]c1=O`: the Potency result is “inactive”.
For `CC(=O)SC[C@@H](C)C(=O)N1CCC[C@H]1C(=O)N[C@@H](Cc1ccccc1)C(=O)O`, the Potency result is “inactive”.
Regarding `CCCCN1CCC(CNC(=O)c2c3n(c4ccccc24)CCCO3)CC1`, the Potency was 0.935 µM (active).
For `O=C(Nc1nc2cccc(-c3ccc(CN4CCS(=O)(=O)CC4)cc3)n2n1)C1CC1` the value was 23.5 µM (active); for `CCOc1ccccc1OCCNC(C)Cc1ccc(OC)c(S(N)(=O)=O)c1` (centres undefined), “inactive”; for `C1Cc2[nH]nc(-c3nn[nH]n3)c2C1`, “inactive”.
On to `Clc1cccc(-n2nnnc2NCc2ccccc2Oc2ccccn2)c1Cl`, for which the Potency result is “inactive”.
For `C[C@]12CC[C@H](O)CC1=CCC1C2CC[C@]2(C)C(n3cnc4ccccc43)=CCC12` (some centres undefined) the value was “inactive”; for `Nc1nc(NCCNc2ncc(-n3ccnc3)c(-c3ccc(Cl)cc3Cl)n2)ccc1[N+](=O)[O-]`, 14.8 µM (active); for `CC[C@H](CO)Nc1nc(NCc2ccccc2)c2ncn(C(C)C)c2n1`, “inactive”.
For `Cn1c2cc(S(C)=O)sc2c2cnn(Cc3cccc(N)c3)c(=O)c21` (centres undefined), the Potency entry is “inactive”.
With `COC(=O)C1=C(C)NC(C)=C(C(=O)OCCN2CCN(C(c3ccccc3)c3ccccc3)CC2)C1c1cccc([N+](=O)[O-])c1` (centres undefined), the Potency entry was “inactive”.
For `Cc1ccc(CN2CCNCC2)cc1NC(=O)CNc1ccc(F)c(F)c1` the value was “inactive”; for `C[C@]1(CO)CN(c2cc(C(=O)Nc3ccc4c(c3)-c3c(c(C(N)=O)nn3-c3ccc(F)cc3)CC4)c(Cl)cn2)C[C@@]1(C)CO`, 9.35 µM (active); for `CC(=O)Nc1sc2c(c1-c1nc3ccccc3s1)CNC2`, “inactive”.
For `CC(C)c1noc(N2CCC(COc3ccc(-c4ccc(S(C)(=O)=O)cc4)nc3)CC2)n1`, the Potency result was “inactive”.
With `Clc1cccc(-c2nnnn2Cc2cccnc2)c1Cl`, the Potency result is “inactive”.
In the case of `O=C(C=Cc1c(C(=O)O)[nH]c2cc(Cl)cc(Cl)c12)Nc1ccccc1` it was “inactive”.
